About 83,000 compounds went through this panel and 20% of them were active in at least one assay; those are over-represented in the sample as a whole.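 Activity criterion: percent growth below 10, measured after cells in 96-well plates were exposed to a single compound concentration for 48 hours.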 The source made the active and inactive calls.
These compounds were tested on ACHN renal (assay: NCI-60 one-dose screen, 48 h (100 = growth as untreated, 0 = no growth, -100 = all killed)). Settings: 10 µM unless noted.
Procedure: Growth inhibition of the ACHN human tumor cell line is measured as a screen for anti-cancer activity. Cells are grown in 96 well plates and exposed to the test compound for 48 hours. Compounds are tested at a single concentration, which is 10^-5 M for most compounds. The reported endpoint is percent growth (GI% or GIPRCNT), where numbers from 0 - 100% represent growth inhibition, and numbers from -100% - 0 represent cell death. For example, a value of 40 represents 60% growth inhibition. A value of 0 means no net growth occurred over the course of the experiment. A value of -40 indicates 40% of cells at the beginning of the experiment died by the end of the experiment. A value of -100 means all cells are dead at the end of the experiment.
NCI-60 Human Tumor Cell Lines Screen was performed using the standard one-dose NCI protocol, which is described in more detail at https://dtp.cancer.gov/discovery_development/nci-60/default.htm.
Compounds with GIPRCNT values below 10 were considered active. Activity score was based on GIPRCNT using the following formula: […]
Score is 0 for GIPRCNT values of 100 or above, 50 for GIPRCNT values of 0, and 100 for GIPRCNT values of -100.

SMILES	growth
Cc1ccc(C(Cc2ccccc2)NCCO)cc1 (stereo not given)	89.6% (inactive)
Nc1nnnc2nc[nH]c12	2.18% (active)
CCOC(=O)[C@@H](C)C[C@H](Cc1ccccc1)NC(=O)c1csc([C@@H](C[C@H](C(C)C)N(C)C(=O)[C@@H](NC(=O)[C@H]2CCCCN2C)C(C)(C)CC)OC(C)=O)n1	2.48% (active)
Nc1cc2nc3ccccc3nc2cc1N	99.2% (inactive)
Cn1cc(-c2csc(-c3cn(CCN4CCOCC4)c4ccc(F)cc34)n2)c2cccnc21	17.7% (inactive)
COC(=O)[C@@H](C)C[C@H](Cc1ccccc1)NC(=O)c1cccc([C@@H](C[C@H](C(C)C)N(C)C(=O)[C@@H](NC(=O)[C@H]2CCCCN2C)C(C)C)OC(C)=O)n1	30.4% (inactive)
CC(=O)OC1C(OC/C2=C/C3[C@@H](C(C)C)CC=C(C)[C@@H]3CC(OC(=O)/C=C/c3cn(C)cn3)[C@]3(C)C=C[C@@]2(O)O3)OCC(O)C1O (stereo not given in full)	45% (inactive)
CC12CC(=O)C3(SC#N)C(CCC4=CC(=O)CCC43C)C1CCC2=O (stereo not given)	49.2% (inactive)
O=C(CCCC1CCCCC1)OCC(Cl)(Cl)Cl	110% (inactive)
COC(=O)[C@@H](C)C[C@H](Cc1ccccc1)NC(=O)c1nc([C@@H](C[C@H](C(C)C)N(C)C(=O)[C@@H](NC(=O)[C@H]2CCCCN2C)C(C)C)OC(C)=O)sc1C	24.5% (inactive)
CNC12C3C4C1C1C2C3C41C(=O)N[C@H](C(=O)N(C)[C@H](C[C@@H](OC(C)=O)c1nc(C(=O)N[C@@H](Cc2ccccc2)C[C@H](C)C(=O)OC)cs1)C(C)C)C1CC1 (stereo not given in full)	23.2% (inactive)
CCC1CN1CCCCN1CC1CC (stereo not given)	100% (inactive)
CC(CC1CCCCC1)NCc1ccccc1 (stereo not given)	96.1% (inactive)
N#C[Se]CCN1C(=O)c2ccccc2C1=O	63.2% (inactive)
CN(C)C(=O)Oc1ccccc1-c1ccccc1	104% (inactive)
COc1cccc(C=NC(Cc2cnc[nH]2)C(=O)O)c1O (stereo not given)	97.8% (inactive)
C[n+]1c(/C=C/c2ccc(N(CCCl)CCCl)cc2)sc2ccccc21	78.8% (inactive)
C[C@]12C[C@@H](CO)[C@H](O)C[C@@H]1CC[C@@H]1[C@@H]2CC[C@]2(C)[C@@H](O)CC[C@@H]12	101% (inactive)
O=[N+]([O-])c1c(Br)sc(Br)c1[N+](=O)[O-]	-56.4% (active)
CC(=O)[O][Hg][c]1c(N)c(C)cc(C)c1F	62.9% (inactive)

SMILES	growth
Cc1ccc(N2COOC3(OOC2)C2CC4CC(C2)CC3C4)cc1	97.7% (inactive)
O=C(Nc1ccc(Br)cc1)c1cc(Br)cc(Br)c1O	-19.5% (active)
Nc1ccc2c(c1)oc1ccccc12	102% (inactive)
COC(=O)[C@@H](C)C[C@H](Cc1ccccc1)NC(=O)c1csc([C@@H](C[C@H](C(C)C)N(C)C(=O)[C@H](C)NC(=O)[C@H]2CCCN2C)OC(C)=O)n1	68.6% (inactive)
CC1=C(CCCNS(C)(=O)=O)C2=C(C)C3(CC3)[C@@](C)(O)C(=O)C2=C1	-23.6% (active)
CCCCCCC(=O)NC1=C(N2CC2)C(=O)C(NC(=O)CCCCCC)=C(N2CC2)C1=O	32.9% (inactive)
COC(=O)[C@H](Cc1c[nH]c2ccccc12)NC(=O)[C@@H](OC)[C@@H]1Cc2cc3cc(OC4CC(OC5CC(O)C(O)C(C)O5)C(O)C(C)O4)c(C)c(O)c3c(O)c2C(=O)[C@H]1OC1CC(OC2CC(OC3CC(C)(O)C(O)C(C)O3)C(O)C(C)O2)C(O)C(C)O1 (stereo not given in full)	0.567% (active)
C=CCc1cc2c(cc1OCC)OCO2	111% (inactive)
CCOP1(=O)CC(C)=C(Cl)C(P(=O)(OCC)OCC)C1 (stereo not given)	110% (inactive)
CCCCN1CCCC[C@@H]1C(=O)N[C@H](C(=O)N(C)[C@H](C[C@@H](OC(C)=O)c1nc(C(=O)NC2CCC(C(=O)OC)CC2)cs1)C(C)C)C(C)C (stereo not given in full)	54.8% (inactive)
ClCCN(CCCl)c1ccc(-n2cnc3c(Cl)ncnc32)cc1	-82.1% (active)
COc1cc([N+](=O)[O-])c2nc(C)ccc2c1[N+](=O)[O-]	89.5% (inactive)
C=C1[C@@H](C)[C@H]2[C@H](Cc3ccccc3)NC(=O)[C@]23[C@@H](O)/C=C/[C@@](C)(O)C(=O)[C@@H](C)C/C=C/[C@H]3[C@@H]1O	45.6% (inactive)
CCCCCN(CCCCC)CC(O)c1cc(Cl)ccc1OC (stereo not given)	43.9% (inactive)
COc1ccc(/C=C\c2cc(OC)c(OC)c(OC)c2)cc1OCC(=O)Nc1nc2ccc(C(F)(F)F)cc2s1	38.2% (inactive)
N#CCCNc1ccccc1	101% (inactive)
O=[N+]([O-])/C=C\c1ccc(Cl)c(Cl)c1	78.4% (inactive)
Fc1ccc(C2=CCNCC2)cc1	108% (inactive)
CC(C)=CCC[C@H](C(=O)O)[C@@H]1CC[C@]2(C)C3=C(CC[C@@]12C)[C@@]1(C)CC[C@H](O)C(C)(C)[C@@H]1CC3	101% (inactive)
Fc1ccc2c(c1)c(-c1nc(-c3c[nH]c4ncccc34)cs1)cn2CCCCN1CCCCC1	-97.4% (active)

From PubChem BioAssay (NCI)
